The campaign covered roughly 69,000 compounds. About 8,600 (12%) showed an effect of 50% or more. For the sample, strong results were picked, then their nearest neighbours and some compounds at random.

In this assay the test system is Plasmodium berghei. The assay can be described thus: Screen against P. berghei liver stage (PbLuc), transformed with Luciferase, at 10uM. The assay is classed as functional, HepG2. The note with it: tested at 10 uM.
As for `O=C(Cc1ccc2c(c1)CCC2)NCCNc1ncccn1`, the INHIBITION is listed as 45.9%. The figure for `CC(C)[C@@H]1CN(c2ncc(F)cn2)C[C@H]1NS(=O)(=O)N(C)C` is 41.7%; for `CN(C(=O)c1ccncc1)c1nnc(C2CCOC2)s1` (configuration not stated) it is 1.25%. As for `CN(C)c1ccc(C(=O)NCc2cccnc2-n2cncn2)cc1F`, the INHIBITION was determined as 52.6%. On to `COc1cc(Cl)c(NC(=O)NCCn2cccc2)cc1OC`, for which the INHIBITION was found to be -102%. The same measure for `CCCNC(=O)CCNC(=O)N1CCc2c(F)ccc(F)c2C1`: 71.7%; for `CCN(CC)C1CCN(C(=O)c2cc(-n3cccn3)ccc2Cl)CC1`: 14.6%; for `Cc1ccccc1CSc1nc(N)cc(N2CCCC(O)C2)n1` (configuration not stated): 15.2%. For `N#Cc1ccc(N2CCC(NS(=O)(=O)c3cccs3)CC2)c(F)c1`, the INHIBITION is reported as 20.9%. The same measure for `Cc1cc(C(=O)Nc2ccn(CCCN3CCCC3)n2)c(C)o1`: 18.2%; for `CN1CCN(c2cccc(Cl)c2CNCCS(C)(=O)=O)CC1`: 19.9%; for `Cn1cc(-c2csc(N3CCSCC3)n2)cn1`: -42.1%. As to `Cc1cnn(CCNCC(=O)NCC2(c3ccccc3)CC2)c1`, the INHIBITION stood at 17.5%. The same measure for `[O-][S+](CCN1CCc2[nH]nc(C(F)(F)F)c2C1)c1ccccc1` (configuration not stated): 36.3%. The figure for `CCCn1c(C)c(CC(=O)N(C)CC(=O)OC)c2c1CC(C)(C)CC2=O` is 4.25%. Turning to `CN1CCC(NCC(O)c2cccc(OCc3ccccc3)c2)CC1` (configuration not stated), the INHIBITION is recorded as 14.9%. The figure for `CC(C)(C)n1nc(C2CC2)cc1C(=O)NC1CCN(CC(N)=O)CC1` is 56%. For `Oc1cc(C2CCNCC2)nc(-c2ccsc2)n1`, the INHIBITION was determined as -33.6%. As to `CC(C)NS(=O)(=O)c1cc(C(=O)O)cc(-c2ccccc2C#N)c1`, the INHIBITION stood at 53.8%. Turning to `N#CCCN(Cc1ccccn1)C(=O)c1cccc(CN2CCCC2)c1`, the INHIBITION was determined as 61.8%. The same measure for `Cc1cc(CN(C)C(=O)c2ccc(F)c(C(F)(F)F)c2)no1`: 23.5%. As to `CN(C)CCO[C@H]1CN(C(=O)c2ccc[nH]2)[C@@H]2COC[C@H]12`, the INHIBITION is 7.65%. Regarding `COc1cc(C(=O)NCC2(N(C)C)CCN(C)CC2)c2ccccc2n1`, the INHIBITION came out at 68.4%. `Cn1cc(NC(=O)N2CCC(Cc3ccccc3)CC2)ccc1=O`: the INHIBITION is reported as 20.45%. On to `Cc1cc(C)n(CC2CCCN2C(=O)CCNc2ncccn2)n1` (configuration not stated), for which the INHIBITION amounted to -9.4%. On to `CS(=O)(=O)N1C[C@H]2CCC[C@@]2(COc2ccccn2)C1`, for which the INHIBITION was found to be 33%.

For `COCCN1CCC(NCc2ccc(Cl)cc2)C1` (configuration not stated), the INHIBITION was 23.4%. As for `O=S(=O)(c1cccs1)N1CCCC(c2nccs2)C1` (configuration not stated), the INHIBITION is listed as -27.4%. Regarding `Cc1cnn(C2CCCN(C(=O)CCCOc3ccccc3F)C2)c1` (configuration not stated), the INHIBITION is on record as -27.8%.

For `CCc1cnc(N)nc1NCCCN1CCCCC1CO` (configuration not stated), the INHIBITION is given as 6.94%. Take `CCc1nnsc1C(=O)N1CCCC(n2ccnc2C(C)C)C1` (configuration not stated): the INHIBITION was 53.9%. The figure for `COCCN1CCc2ncnc(NC3CC3)c2CC1` is -31.1%; for `CC(C)N(C)S(=O)(=O)N(C)Cc1ccc2c(c1)OCCO2` it is -10.1%; for `CC(C)n1[nH]c(=O)c2c1NC(=O)CSC2C1CCCCC1` (configuration not stated) it is 62.5%. As to `CC(CC#N)n1ccc(C(F)(F)F)n1` (configuration not stated), the INHIBITION is recorded as -6.3%.

As to `Cn1cccc1C(=O)N1CCC2(CCN(C(=O)c3cccnc3)C2)CC1`, the INHIBITION was 37.6%. On to `O=C(NCCc1ccccn1)c1n[nH]c2c1CCC2`, for which the INHIBITION amounted to -15.9%. For the compound `Cc1ccc(Cc2cnc(NC(=O)C3CNC(=O)N3)s2)cc1F` (configuration not stated), the INHIBITION turned out to be 55.5%. The figure for `CNC(=O)C1=NOC2(CCN(Cc3nccs3)C2)C1` (configuration not stated) is 54.4%; for `CC[C@H]1CN(C(=O)CCn2c(C)cccc2=O)CC[C@@]1(C)O` it is -22.7%.

For the compound `CC/C=C(\C)CN1CCC(CNC(=O)c2ccc(=O)[nH]c2)CC1`, the INHIBITION is on record as -24.7%. As to `CCc1nccn1CCC(=O)N1CCCC1c1cncc(NC)n1` (configuration not stated), the INHIBITION is recorded as 2.365%. The figure for `CC(=O)NCc1ccc(C(=O)NC2CCc3nc(C)cn3C2)o1` (configuration not stated) is 17.945%.

For the compound `Cc1ccc(C)c(CC(=O)NC2(C#N)CCOCC2)c1`, the INHIBITION was 20.4%. The figure for `Cn1nnc2c1C(COCc1ccccn1)CN(C(=O)c1cccs1)C2` (configuration not stated) is 31.8%; for `CC(Oc1cccc(Cl)c1)C(=O)Nc1cnn(CCN(C)C)c1` (configuration not stated) it is 60%; for `CCc1cc(NCCCNS(C)(=O)=O)nc(-c2ccccn2)n1` it is 12.4%. Regarding `CCc1ccc(S(=O)(=O)Nc2cnccc2C)s1`, the INHIBITION is listed as 29.85%. Regarding `C/C(Cl)=C/CNC(=O)C1CCC2(CC1)CN(C)C(=O)c1ccccc1O2` (configuration not stated), the INHIBITION amounted to 7.96%.

Take `CCS(=O)(=O)N1C[C@H]2CN(Cc3cccc(C)c3)C(=O)[C@H]2C1`: the INHIBITION is -1.36%. Turning to `Cc1ccc(-n2cccn2)cc1S(=O)(=O)N1C[C@H](C2CC2)[C@@H](N)C1`, the INHIBITION worked out at 59.5%. The same measure for `CCOCCCn1c(NC(=O)c2cnn(C)c2)nc2ccccc21`: -4.73%; for `O=C(NCCCN1CCOCC1)c1cc(-c2ccccc2)[nH]n1`: -14.3%. Consider `N#Cc1ccc(C(=O)NCC2(N3CCOCC3)CCCC2)nc1`, for which the INHIBITION is on record as 10.8%. The same measure for `Cc1c(Cl)cccc1N1CC(c2nnc(N)s2)CC1=O` (configuration not stated): 35.8%; for `Cc1nccc([C@@H]2C[C@@H]3CCN(S(=O)(=O)N(C)C)C[C@H]3O2)n1`: 26.3%; for `Cc1ccnc(NCCCN2CCc3ccccc32)n1`: 3.58%.

As to `CC(C)OCCN1CCC(Nc2ncc(Br)cn2)CC1`, the INHIBITION came out at 28.7%. On to `COc1cc2c(cc1CNC(Cc1cccs1)c1nccs1)OCCO2` (configuration not stated), for which the INHIBITION turned out to be 36.9%. The figure for `Cc1cc(C(=O)N2CCC(n3cc(CO)nn3)CC2)ccc1F` is 39.3%. For the compound `O=C(NC[C@H]1OC[C@@H](NC2CCC(F)(F)CC2)[C@@H]1O)Nc1ccccc1`, the INHIBITION was 25.3%.

For `Cc1ccc(CN2CCCC3(CCN(S(C)(=O)=O)C3)C2)o1` (configuration not stated), the INHIBITION is on record as 22.7%.

With `CN(C)C(=O)c1cn2cc(-c3ccccc3Cl)n(CC3CC3)c(=O)c2n1`, the INHIBITION is recorded as -0.273%.

Take `NC(=O)CN1CCCN(C(=O)Cc2ccc(F)c(Br)c2)CC1`: the INHIBITION amounted to 14.4%.

Regarding `Cc1nc(N(C)C)ncc1C(=O)N[C@H]1Cc2ccccc2[C@@H]1N`, the INHIBITION came to 2.7%. On to `CSCCCN1C[C@H](NC(=O)c2cnn(C)c2)[C@@H](C2CC2)C1`, for which the INHIBITION is 12.6%. Take `O=C(NC1CC1)N1CCN(c2cnccn2)CC1`: the INHIBITION stood at -11.4%.

Source of the values: ChEMBL document CHEMBL4513216, “Probing the Open Global Health Chemical Diversity Library for Multistage-Active Starting Points for Next-Generation Antimalarials” (ACS Infect Dis, 2020).
